From PubChem
L3MBTL1 block: inhibitors of human L3MBTL1. Q9Y468. AlphaScreen L3MBTL1–H3K9me1 peptide binding. AID 485360. 230,000 compounds, 0.66% hits. Potency, µM (series often up to 57.1 µM), inactives show at the top dose activity, negative = inhibition, hits mostly inhibitors; also: % is scaled to controls: 0 for no effect and ±100 for the full control effect; nearly all actives have a fitted effect of over 60% in size
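Read-out is AlphaScreen signal from streptavidin donor and nickel chelate acceptor beads (10 ug/mL final each) bridging L3MBTL1 (50 nM) and biotinylated K9-monomethylated H3(1-15) peptide (75 nM), after 30 min compound exposure at room temperature.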
Sfp inh: Sfp phosphopantetheinyl transferase inhibition; Potency, µM, inactives show largest response in the series, negative = inhibition, hits mostly inhibitors; Biochemical Sfp PPTase activity, qHTS; AID 1490; 310,000 compounds, 3.5% hits;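 also: the enzyme is Sfp with the accession as filed and its product quenches rhodamine fluorescence; 0% = enzyme reaction without inhibitor and -100% = no enzyme wells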
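With Hepes-Na pH 7.6 buffer containing 10 mM MgCl2, Sfp (15 nM) modified BHQ-2-YbbR (12.5 uM) using rhodamine-CoA (5 uM). Two reads 30 minutes apart at 525/598 nm yielded each well's rate.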
HP1b binding inh: blocks HP1-beta chromodomain binding to methylated histone tails; P83916; AlphaScreen HP1-beta / biotin-H3K9me3 peptide binding; Potency, µM (top dose mostly 114 µM), for the others: at the highest dose activity change, negative = inhibition, hits mostly inhibitors; 390,000 compounds, 0.56% hits; AID 540317; also: nearly all actives have a fitted effect of over 70% in size
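HP1-beta protein (50 nM final) preincubated 30 min at room temperature with biotinylated H3(1-18)K9me3 peptide (50 nM) in PBS pH 7.4, 0.01% Tween-20, then compound added for 30 min. AlphaScreen streptavidin donor/nickel chelate acceptor beads (10 ug/mL final), 30 min dark, luminescence read.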
JMJD2A Tudor inh: JMJD2A Tudor domain (human) inhibition; AID 504339; Potency, µM (titrated, usually from 114 µM), for the others: top-dose activity change, negative = inhibition, actives largely listed as inhibitors; 390,000 compounds, 4.4% hits; AlphaScreen JMJD2A-Tudor / H3K4me3 peptide binding; also: % is scaled to controls: 0 for no effect and ±100 for the full control effect; nearly all actives have a fitted effect of over 50% in size
Target sequence (O75164 whole entry, looked up, the tested form may be a part): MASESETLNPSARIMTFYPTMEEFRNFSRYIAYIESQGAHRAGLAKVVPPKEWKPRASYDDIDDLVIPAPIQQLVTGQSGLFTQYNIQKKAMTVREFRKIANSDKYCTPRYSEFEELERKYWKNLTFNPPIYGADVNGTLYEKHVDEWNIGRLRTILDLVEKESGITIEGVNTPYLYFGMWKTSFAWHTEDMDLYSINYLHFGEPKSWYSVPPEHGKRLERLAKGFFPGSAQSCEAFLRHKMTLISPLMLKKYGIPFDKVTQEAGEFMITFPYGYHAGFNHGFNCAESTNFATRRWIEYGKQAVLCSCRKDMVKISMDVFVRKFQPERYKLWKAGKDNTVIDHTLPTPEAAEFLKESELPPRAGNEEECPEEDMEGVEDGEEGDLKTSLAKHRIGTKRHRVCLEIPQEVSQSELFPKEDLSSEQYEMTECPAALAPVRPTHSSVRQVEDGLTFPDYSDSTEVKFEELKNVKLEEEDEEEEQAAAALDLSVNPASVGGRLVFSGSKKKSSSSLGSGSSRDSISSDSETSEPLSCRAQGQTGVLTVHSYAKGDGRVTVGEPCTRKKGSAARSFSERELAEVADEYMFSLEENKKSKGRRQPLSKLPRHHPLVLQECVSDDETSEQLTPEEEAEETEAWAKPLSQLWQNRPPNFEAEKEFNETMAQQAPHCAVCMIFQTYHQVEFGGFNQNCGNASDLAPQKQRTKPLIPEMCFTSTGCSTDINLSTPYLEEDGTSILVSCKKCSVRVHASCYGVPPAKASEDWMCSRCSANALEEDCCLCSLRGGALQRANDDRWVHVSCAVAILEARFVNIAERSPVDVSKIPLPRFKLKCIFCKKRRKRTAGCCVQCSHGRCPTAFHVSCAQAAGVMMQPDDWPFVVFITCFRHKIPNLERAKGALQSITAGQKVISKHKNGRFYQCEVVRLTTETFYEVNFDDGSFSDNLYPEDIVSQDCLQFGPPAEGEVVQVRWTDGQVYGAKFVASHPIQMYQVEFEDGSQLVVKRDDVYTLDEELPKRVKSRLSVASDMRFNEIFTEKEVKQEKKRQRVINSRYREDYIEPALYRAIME
G9a inh: G9a (human) methyltransferase inhibition. Q96KQ7. G9a H3K9 monomethylation, AlphaScreen, 2 h. Potency, µM (highest dose often 102 µM), for the others: at the highest dose activity, negative = inhibition, most hits filed as inhibitors. 350,000 compounds, 8.8% hits; also: % is scaled to controls: 0 for no effect and ±100 for the full control effect; nearly all actives have a fitted effect of over 75% in size
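Step 1: enzyme (final 20 nM) with compound, 15 min RT. Step 2: substrate peptide 500 nM and SAM 20 uM, 2 h RT. Step 3: anti-H3K9me1 antibody and AlphaScreen beads, 10 min, then plate read.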
BAZ2B inh: inhibitors of human BAZ2B bromodomain; Potency, µM (doses to about 114 µM), without a hit: top-dose activity change, negative = inhibition, actives largely listed as inhibitors; Q9UIF8; 360,000 compounds, 4.4% hits; AID 504333; AlphaScreen BAZ2B-H3K14Ac peptide displacement; also: % is scaled to controls: 0 for no effect and ±100 for the full control effect; nearly all actives have a fitted effect of over 60% in size
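In this displacement format the biotinylated H3(5-23) peptide acetylated at Lys14 serves as ligand at 50 nM, with BAZ2B at 50 nM in PBS pH 7.4 containing 0.01% Tween-20. Donor and acceptor beads are 10 ug/mL final.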
* = called active by the depositor; u = inconclusive; x = no result given; [ ] = another dose, or the depositor's remark. An excerpt weighted towards active compounds, which were near 12% of everything screened. Calls follow the shape of the dose curve; as a rule, active = well fitted curve in the direction sought with a large enough effect; inconclusive = small, poorly fitted or top-dose-only effect, or another doubt; inactive = no such curve, though single readings can be large; an effect the other way counts as inactive or inconclusive. Potency is read from the fitted curve at half-maximal effect.

SMILES	L3MBTL1 block	Sfp inh	HP1b binding inh	JMJD2A Tudor inh	G9a inh	BAZ2B inh
Cc1nc2c(C)cccc2c(SC(=N)N)c1CC=C(Cl)Cl	-6.2%	u	59.0%	u	7.94µM*	u
CC(C1CC2CCC1C2)n1c(-c2ccco2)n[nH]c1=S (stereo not drawn)	-14.7%	u	u	20µM*	2.24µM*	u
CC(=O)OC[C@@]1(O)C[C@@]23CC[C@@H]4c5ccoc5CC[C@@]4(C)[C@@H]2CCC1C3	x	1.5%	x	x	x	x
Cc1ccc(NC(=O)c2sc3nc[nH]c(=O)c3c2C)cc1C	x	x	24.4%[57 µM]	-19.4%	-6.0%[59 µM]	-0.1%
COc1ccc(N2CCN(CC(=O)Nc3ccc(SC(F)F)cc3)CC2)cc1	-18.7%	0.9%	-14.7%	u	u	39.8µM*
Clc1ccc(N=NN2CCOCC2)cc1	5.6%	14.5%	26.4%	2.0%	50.1µM*	6.6%
CC(=O)Nc1ccc(C(=O)NNS(=O)(=O)c2ccc(C)cc2)cc1	1.1%	-7.5%	33.3%	8.9%	20µM*	50.1µM*
COc1cc(OC)c(OC)cc1CNc1cc(C)ccc1OC	u	-4.2%	u	39.8µM*	7.94µM*	x
CCOc1ccc(C2NC(=O)C(C#N)=C(S)N2c2cccc(C)c2)cc1OC (stereo not drawn)	1.2%	u	39.0%	-16.3%	u	-4.9%
CS(=O)(=O)C1=NSC2=NC(=O)/C(=C\c3ccc(-c4ccccc4)o3)C(=N)N21	-0.1%	-12.9%	x	x	50.1µM*	-6.4%
O=C(c1ccccc1[N+](=O)[O-])n1cnc2ccccc21	2.4%	10.1%	0.0%	-25.8%	u	u
Cc1ccc(C2C(=O)N(C3CCCCCC3)CC(=O)N2C(C)C)cc1 (stereo not drawn)	x	x	29.9%	-10.1%	3.7%[59 µM]	2.5%
Cc1cc(C)n2nc(SCC(=O)N/N=C/c3ccccn3)nc2n1	23.2%	56.2µM*	32.5%	8.91µM*	8.91µM*	-0.7%
COc1ccc(Cl)c2sc(N(CCN(C)C)C(=O)c3ccc4c(c3)OCCO4)nc12	-0.8%	x	-29.9%	u	50.1µM*	u
COC(=O)c1ccc(Cn2cc([N+](=O)[O-])cn2)cc1	3.5%	17.8%	28.5%	1.3%	-2.3%	-14.9%
CCNC(=S)NS(=O)(=O)c1ccc(C)cc1	9.6%	u	7.8%	-34.0%	31.6µM*	-36.6%
COc1ccc(S(=O)(=O)N2CCCOC2CNC(=O)C(=O)NCc2cccnc2)cc1 (stereo not drawn)	x	19.3%	11.0%	-18.2%	17.2%	-1.5%
COc1ccc(C2c3c(n(C)c4ccccc34)C(=O)N2CC(=O)Nc2ccccc2Cl)cc1 (stereo not drawn)	x	x	19.4%	-32.4%	-32.8%[59 µM]	-10.4%
COc1cc(C(=O)N/N=C/c2sc(N3CCOCC3)nc2-c2ccccc2)cc(OC)c1OC	-9.2%	18.6%	40.4%	5.5%	6.0%	-25.5%
Cc1c(Cl)cccc1NS(=O)(=O)c1ccc(NS(=O)(=O)c2ccc3c(c2)OCCO3)cc1	x	x	1.7%	-10.7%	u	-11.0%
Cc1ccc2oc3c(c(=O)c2c1)C(c1ccc(OCC(N)=O)cc1)N(Cc1ccc2c(c1)OCO2)C3=O (stereo not drawn)	x	x	10.5%	5.8%	11.7%[59 µM]	1.8%
CC(C)(C)c1ccc(C(=O)Nc2ccc(-c3nc4cc(Cl)ccc4o3)cc2)cc1	x	x	28.5%	-16.7%	7.2%[59 µM]	-1.5%
O=c1[nH]c2ccccc2n2c(=S)[nH]nc12	5.3%	-28.6%	-27.6%	3.55µM*	x	-15.0%
O=c1c2cc(F)ccc2sn1-c1ccccc1	-4.5%	x	0.5%	8.91µM*	0.0%[0.501 µM]	10µM*
CCOC(=O)C1=C(N)OC2=C(C(=O)CC(C)(C)C2)C1c1ccco1 (stereo not drawn)	-7.3%	2.1%	9.9%	56.2µM*	22.4µM*	-18.7%
SMILES	L3MBTL1 block	Sfp inh	HP1b binding inh	JMJD2A Tudor inh	G9a inh	BAZ2B inh
O=C(COc1ccccc1[N+](=O)[O-])N(Cc1ccco1)c1ccccn1	x	x	46.3%	-8.3%	0.2%[59 µM]	-24.0%
Cc1cc(Br)ccc1NC(=O)C1CCN(S(=O)(=O)c2ccc(Br)s2)CC1	x	x	29.4%	-11.0%	6.7%[59 µM]	37.5%
COc1ccccc1NC(=O)c1sc2nc(C)c(C(=O)Nc3ccc(C)cc3C)c(-c3ccc(Br)cc3)c2c1N	x	x	72.7%	8.2%	22.5%[59 µM]	2.7%
C=C(CN(C)C)C(=O)c1ccc(OC2OC(COC(C)=O)C(OC(C)=O)C(OC(C)=O)C2OC(C)=O)cc1 (stereo not drawn)	x	x	56.2µM*	89.1µM*	x	x
CCCCCCc1ccc(C(=O)CCN(C)C)cc1	x	u	x	6.2%	x	x
Cc1cc(=O)n(CCO)c(O)c1C#N	x	-18.4%	1.5%	u	u	u
Cc1ccc2nc(-c3ccco3)c(Nc3ccc4c(c3)OCCO4)n2c1	x	x	40.8%	-9.6%	u	-13.4%
COc1ccc(OC)c(NC(=O)CSc2nc(=O)n(CCN(C)C)c3c2CCC3)c1	x	x	18.2%	-4.9%	-42.6%[59 µM]	-1.8%
CCOC(=O)c1c(NC(=O)c2cc(OCC)c(OCC)c(OCC)c2)sc2c1CCCCC2	x	x	71.1%	19.0%	13.2%[59 µM]	13.9%
COc1ccc(C(=O)/C=C/C(=O)N(CC(=O)NC2CCCCC2)CC2CCCO2)c(O)c1 (stereo not drawn)	-10.8%	3.16µM*	-5.0%	-19.9%	8.91µM*	-30.4%
O=C(CSc1ccc(-c2ccccc2)nn1)N1CCN(c2ccccc2)CC1	3.1%	79.4µM*	16.1%	-11.3%	-0.8%	16.0%
Cc1ccc(/C=N/N=C2/NC(=O)C(CC(=O)N3CCOCC3)S2)cc1 (stereo not drawn)	9.9%	39.8µM*	0.3%	-12.1%	28.2µM*	u
O=C(COc1cccc(F)c1)NNC(=O)Cc1ccc(Br)cc1	-7.3%	x	39.2%	-15.0%	3.0%[2.33 µM]	-11.3%
CC(=O)N1c2ccc(S(=O)(=O)N3CCCCC3)cc2CC1C(=O)NCc1ccc(N(C)C)cc1 (stereo not drawn)	x	0.5%	-14.2%	28.2µM*	39.8µM*	-33.6%
Cc1cc(NC(=O)CSc2nnc(-c3ccc([N+](=O)[O-])cc3)o2)no1	x	16.7%	46.7%	89.1µM*	77.1%	22.4µM*
O=C(Oc1ccc2c(c1)OCO2)C12CC3CC(CC(C3)C1)C2	-9.8%	13.4%	65.5%	29.7%	21.8%	19.5%
COc1ccc(CCNC(=O)C23CN(Cc4ccccc4)CC2C(c2ccc([N+](=O)[O-])cc2)=NO3)cc1 (stereo not drawn)	-10.5%	50.1µM*	-3.8%	-30.5%	u	11.5%
CCOc1ccc(C(=O)OC(C)CN2CCN(C)CC2)cc1 (stereo not drawn)	x	15.7%	-9.8%	79.4µM*	u	-17.9%
Cc1c(O)ccc(C(=O)CN2CCN(Cc3ccccc3)CC2)c1O	x	-7.6%	72.3%	8.9%	79.4µM*	-31.4%
COc1ccc(Cl)cc1N1C(=O)c2cccnc2C1=O	x	5.1%	54.5%	-9.4%	-7.7%	u
CCN(CCCNC(=O)c1[nH]c(C)c(C(C)=O)c1C)c1ccccc1	-15.7%	10.5%	-17.9%	u	14.1µM*	50.1µM*
COc1cccc(NC(=O)NC(=O)c2c(C)cc(Cl)nc2Cl)c1	x	-0.5%	27.5%	-9.7%	12.4%	-31.2%
